Compound in this assay: Nc1ncnc2c1ncn2[C@@H]1O[C@H](COP(=O)(O)OP(=O)(O)OP(=O)(O)O)[C@@H](O)[C@H]1O [adenosine 5'-triphosphate]
The assay is described as follows: log2 fold change of tryptic peptide abundance, ligand vs vehicle (limited proteolysis) (log2 ratio); higher = more trypsin-susceptible (destabilized). The settings on record: ligand concentration: 5 mM; sample: E. coli desalted lysate; replicate design: treated before aliquoting. On the procedure: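 HT-PELSA: desalted E. coli K-12 BW25113 lysate (with 12 mM MgCl2) incubated with 5 mM ATP (pH 7) or water for 30 min at 25 C, then a 4 min trypsin pulse at 22 C. Peptides were quantified by DIA-MS (4 replicates). Value is the peptide log2 fold change (treated/control); negative = stabilized. Scale: negative = ligand-stabilized region.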
Chain of UniProt P76116 (P76116 whole entry): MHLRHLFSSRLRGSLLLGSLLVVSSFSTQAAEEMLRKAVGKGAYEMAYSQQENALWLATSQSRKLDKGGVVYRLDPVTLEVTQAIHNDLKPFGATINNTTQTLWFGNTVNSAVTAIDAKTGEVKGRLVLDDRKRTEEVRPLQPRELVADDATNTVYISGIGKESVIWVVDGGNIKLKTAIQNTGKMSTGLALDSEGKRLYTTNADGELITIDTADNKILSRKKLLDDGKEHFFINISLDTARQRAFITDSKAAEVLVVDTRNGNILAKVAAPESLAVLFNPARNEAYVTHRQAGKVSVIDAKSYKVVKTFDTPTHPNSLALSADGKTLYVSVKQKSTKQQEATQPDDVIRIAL
Chain of UniProt P00888 (P00888 whole entry): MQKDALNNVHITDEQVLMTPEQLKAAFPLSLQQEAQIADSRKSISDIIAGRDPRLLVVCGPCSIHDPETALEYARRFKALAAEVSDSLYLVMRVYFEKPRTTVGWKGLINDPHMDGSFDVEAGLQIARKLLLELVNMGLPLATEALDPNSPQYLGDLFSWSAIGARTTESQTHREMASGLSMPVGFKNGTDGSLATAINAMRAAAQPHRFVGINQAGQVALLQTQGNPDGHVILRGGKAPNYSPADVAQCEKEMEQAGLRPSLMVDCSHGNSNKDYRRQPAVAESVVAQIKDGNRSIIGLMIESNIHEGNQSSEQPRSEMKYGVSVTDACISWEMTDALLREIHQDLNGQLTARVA
Chain of UniProt P37342 (P37342 whole entry): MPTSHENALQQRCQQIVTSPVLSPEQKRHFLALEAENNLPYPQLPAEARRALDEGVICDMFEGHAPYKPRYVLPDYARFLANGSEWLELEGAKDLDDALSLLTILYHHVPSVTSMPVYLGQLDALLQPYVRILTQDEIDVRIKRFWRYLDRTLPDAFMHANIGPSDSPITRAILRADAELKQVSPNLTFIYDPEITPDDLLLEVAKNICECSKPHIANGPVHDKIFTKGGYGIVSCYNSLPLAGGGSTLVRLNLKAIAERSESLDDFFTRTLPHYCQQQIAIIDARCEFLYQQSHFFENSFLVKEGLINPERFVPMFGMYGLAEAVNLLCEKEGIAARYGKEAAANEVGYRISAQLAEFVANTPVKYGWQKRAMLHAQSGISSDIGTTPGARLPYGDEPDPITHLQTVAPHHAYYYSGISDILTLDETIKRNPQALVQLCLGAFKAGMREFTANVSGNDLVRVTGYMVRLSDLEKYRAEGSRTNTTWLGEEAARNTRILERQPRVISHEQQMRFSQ
Chain of UniProt P39353 (P39353 whole entry): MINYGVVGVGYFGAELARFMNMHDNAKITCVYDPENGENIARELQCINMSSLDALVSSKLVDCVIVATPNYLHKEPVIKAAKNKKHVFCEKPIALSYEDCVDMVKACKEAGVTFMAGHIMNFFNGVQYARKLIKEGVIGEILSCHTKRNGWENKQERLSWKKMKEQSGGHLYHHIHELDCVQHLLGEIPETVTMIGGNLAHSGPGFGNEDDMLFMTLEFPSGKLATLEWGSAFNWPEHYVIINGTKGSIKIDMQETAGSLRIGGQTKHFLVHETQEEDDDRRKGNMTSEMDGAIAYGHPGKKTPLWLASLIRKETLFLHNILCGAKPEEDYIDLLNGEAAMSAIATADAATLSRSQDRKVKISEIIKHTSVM
Chain of UniProt P07013 (P07013 whole entry): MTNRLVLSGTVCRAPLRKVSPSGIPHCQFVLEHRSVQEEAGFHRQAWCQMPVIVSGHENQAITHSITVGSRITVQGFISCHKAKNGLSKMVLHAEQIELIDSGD
Chain of UniProt P14175 (P14175 whole entry): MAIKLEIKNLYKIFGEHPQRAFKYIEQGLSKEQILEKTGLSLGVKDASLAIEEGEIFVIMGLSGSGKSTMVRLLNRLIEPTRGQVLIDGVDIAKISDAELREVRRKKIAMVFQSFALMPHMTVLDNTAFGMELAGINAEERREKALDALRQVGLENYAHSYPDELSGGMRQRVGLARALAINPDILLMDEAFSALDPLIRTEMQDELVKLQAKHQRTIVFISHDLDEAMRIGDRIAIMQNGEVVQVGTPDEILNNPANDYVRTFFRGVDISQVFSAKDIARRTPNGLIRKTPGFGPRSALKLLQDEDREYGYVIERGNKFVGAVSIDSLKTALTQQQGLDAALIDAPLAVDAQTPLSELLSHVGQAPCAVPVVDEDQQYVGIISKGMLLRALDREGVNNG
Chain of UniProt P37326 (P37326 whole entry): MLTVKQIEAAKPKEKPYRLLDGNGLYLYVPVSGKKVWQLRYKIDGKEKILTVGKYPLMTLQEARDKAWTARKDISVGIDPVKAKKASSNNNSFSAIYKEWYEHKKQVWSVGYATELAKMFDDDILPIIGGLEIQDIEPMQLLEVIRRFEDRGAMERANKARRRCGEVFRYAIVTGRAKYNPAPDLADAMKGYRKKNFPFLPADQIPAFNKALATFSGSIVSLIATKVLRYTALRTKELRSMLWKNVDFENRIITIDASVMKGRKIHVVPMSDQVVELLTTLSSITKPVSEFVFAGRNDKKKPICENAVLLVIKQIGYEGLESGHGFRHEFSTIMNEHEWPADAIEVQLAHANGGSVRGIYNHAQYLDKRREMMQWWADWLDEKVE
Chain of UniProt P77610 (P77610 whole entry): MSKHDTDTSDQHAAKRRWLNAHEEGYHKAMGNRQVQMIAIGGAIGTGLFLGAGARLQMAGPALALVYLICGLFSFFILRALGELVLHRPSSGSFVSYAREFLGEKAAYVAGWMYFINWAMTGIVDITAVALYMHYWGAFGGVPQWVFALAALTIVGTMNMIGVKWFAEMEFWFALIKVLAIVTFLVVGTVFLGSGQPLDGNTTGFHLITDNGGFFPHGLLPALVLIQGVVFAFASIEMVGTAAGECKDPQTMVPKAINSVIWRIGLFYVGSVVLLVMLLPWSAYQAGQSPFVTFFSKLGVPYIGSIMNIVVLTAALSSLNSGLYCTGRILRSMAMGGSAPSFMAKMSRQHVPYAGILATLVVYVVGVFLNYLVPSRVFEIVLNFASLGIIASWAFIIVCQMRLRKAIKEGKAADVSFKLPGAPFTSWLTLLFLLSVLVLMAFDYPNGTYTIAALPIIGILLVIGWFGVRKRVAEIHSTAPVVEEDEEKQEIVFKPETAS
Chain of UniProt P0AEH3 (P0AEH3 whole entry): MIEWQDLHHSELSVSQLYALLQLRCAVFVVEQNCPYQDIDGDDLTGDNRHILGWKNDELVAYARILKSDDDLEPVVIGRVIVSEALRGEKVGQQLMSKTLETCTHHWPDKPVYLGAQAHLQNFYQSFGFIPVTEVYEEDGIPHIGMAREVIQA
Chain of UniProt P39342 (P39342 whole entry): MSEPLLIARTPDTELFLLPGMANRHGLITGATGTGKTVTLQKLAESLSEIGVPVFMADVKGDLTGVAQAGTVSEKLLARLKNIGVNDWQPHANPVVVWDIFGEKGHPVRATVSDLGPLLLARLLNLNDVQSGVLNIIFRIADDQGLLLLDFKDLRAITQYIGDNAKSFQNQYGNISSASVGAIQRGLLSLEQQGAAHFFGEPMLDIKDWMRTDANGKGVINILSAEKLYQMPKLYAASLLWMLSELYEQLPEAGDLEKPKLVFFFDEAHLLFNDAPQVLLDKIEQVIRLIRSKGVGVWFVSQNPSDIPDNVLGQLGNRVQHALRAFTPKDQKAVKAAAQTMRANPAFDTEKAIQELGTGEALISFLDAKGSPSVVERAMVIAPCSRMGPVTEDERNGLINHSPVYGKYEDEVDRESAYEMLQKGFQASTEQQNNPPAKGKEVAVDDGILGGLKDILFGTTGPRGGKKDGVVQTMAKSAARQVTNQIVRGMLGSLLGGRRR
Chain of UniProt P39830 (P39830 whole entry): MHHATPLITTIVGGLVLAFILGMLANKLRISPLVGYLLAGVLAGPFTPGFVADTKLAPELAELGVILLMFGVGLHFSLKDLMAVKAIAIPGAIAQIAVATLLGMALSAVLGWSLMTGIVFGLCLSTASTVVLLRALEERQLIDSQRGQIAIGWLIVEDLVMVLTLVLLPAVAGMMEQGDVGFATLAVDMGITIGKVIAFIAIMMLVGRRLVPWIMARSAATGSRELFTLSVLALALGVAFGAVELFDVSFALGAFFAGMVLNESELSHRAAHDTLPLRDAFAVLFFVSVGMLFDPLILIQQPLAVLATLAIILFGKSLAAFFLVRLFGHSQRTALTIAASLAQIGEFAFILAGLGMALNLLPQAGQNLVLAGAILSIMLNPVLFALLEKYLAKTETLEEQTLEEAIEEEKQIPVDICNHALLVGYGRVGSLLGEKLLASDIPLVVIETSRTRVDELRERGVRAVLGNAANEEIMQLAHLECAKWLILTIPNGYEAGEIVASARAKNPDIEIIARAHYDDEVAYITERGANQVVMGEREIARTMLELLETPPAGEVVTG
Chain of UniProt P75830 (P75830 whole entry): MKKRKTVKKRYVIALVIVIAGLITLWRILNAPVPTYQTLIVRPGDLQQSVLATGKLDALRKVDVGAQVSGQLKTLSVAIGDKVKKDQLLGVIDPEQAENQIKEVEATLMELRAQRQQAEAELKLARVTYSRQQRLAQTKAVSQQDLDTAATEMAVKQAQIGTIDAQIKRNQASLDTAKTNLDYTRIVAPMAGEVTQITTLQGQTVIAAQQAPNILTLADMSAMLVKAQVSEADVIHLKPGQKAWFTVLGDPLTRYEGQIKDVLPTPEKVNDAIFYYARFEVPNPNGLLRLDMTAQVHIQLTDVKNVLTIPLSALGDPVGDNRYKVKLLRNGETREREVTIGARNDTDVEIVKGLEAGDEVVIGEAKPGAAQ
Chain of UniProt P42599 (P42599 whole entry): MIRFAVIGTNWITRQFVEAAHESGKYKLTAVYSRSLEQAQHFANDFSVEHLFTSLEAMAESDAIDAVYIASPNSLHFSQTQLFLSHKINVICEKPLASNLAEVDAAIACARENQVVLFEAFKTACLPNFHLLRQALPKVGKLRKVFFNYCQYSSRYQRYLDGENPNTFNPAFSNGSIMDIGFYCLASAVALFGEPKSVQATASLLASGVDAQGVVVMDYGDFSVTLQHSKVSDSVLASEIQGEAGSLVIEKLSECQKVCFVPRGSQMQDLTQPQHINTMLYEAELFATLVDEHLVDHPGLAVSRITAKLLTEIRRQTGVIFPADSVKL
For the target “UniProt P02916 (peptide sequence: ETTAQPEGER, peptide start residue: 161)”, the log2 fold change stood at 0.465.

“UniProt P02358 (peptide sequence: TKHAVTEASPMVK, peptide start residue: 92)”: the log2 fold change was 0.374.

As for “UniProt P77307 (peptide sequence: HQLVVTQLK, peptide start residue: 249)”, the log2 fold change is -0.533.

As to “UniProt P75830 (peptide sequence: TNLDYTR, peptide start residue: 179)”, the log2 fold change is -0.551.

With “UniProt P39830 (peptide sequence: GANQVVMGER, peptide start residue: 528)”, the log2 fold change turned out to be 1.21.

Turning to “UniProt P68398 (peptide sequence: EVPVGAVLVHNNR, peptide start residue: 27)”, the log2 fold change worked out at 0.483.

As to “UniProt P76116 (peptide sequence: NEAYVTHR, peptide start residue: 284)”, the log2 fold change is -0.872.

With “UniProt P37326 (peptide sequence: YNPAPDLADAMK, peptide start residue: 179)”, the log2 fold change was -0.342.

“UniProt P42599 (peptide sequence: LSECQKVCFVPR, peptide start residue: 252)”: the log2 fold change is -0.582.

Regarding “UniProt P0AEH3 (peptide sequence: VGQQLMSK, peptide start residue: 91)”, the log2 fold change was determined as 0.523.

As to “UniProt P07013 (peptide sequence: LVLSGTVCR, peptide start residue: 5)”, the log2 fold change was -0.606.

Turning to “UniProt P37182 (peptide sequence: ESGVEAIPR, peptide start residue: 151)”, the log2 fold change was 0.522.

With “UniProt P39325 (peptide sequence: STLYLPDTAKEELEK, peptide start residue: 298)”, the log2 fold change is -1.01.

In the case of “UniProt P14175 (peptide sequence: YIEQGLSK, peptide start residue: 24)”, the log2 fold change came out at 1.4.

For the target “UniProt P43672 (peptide sequence: LMLGQLQADSGR, peptide start residue: 364)”, the log2 fold change is -0.906.

Take “UniProt P0AAC4 (peptide sequence: SDSIVQPR, peptide start residue: 7)”: the log2 fold change is -0.368.

In the case of “UniProt Q47622 (peptide sequence: KMNADDVVFTFQR, peptide start residue: 117)”, the log2 fold change was 1.14.

For “UniProt P39353 (peptide sequence: EGVIGEILSCHTKR, peptide start residue: 135)”, the log2 fold change is -0.665.

Take “UniProt P15034 (peptide sequence: QNLTAPATMIDWRPVVHEMR, peptide start residue: 155)”: the log2 fold change is -0.448.

For “UniProt P37342 (peptide sequence: SESLDDFFTR, peptide start residue: 261)”, the log2 fold change was found to be 0.46.

Regarding “UniProt P37634 (peptide sequence: HSFHAGNHADVLK, peptide start residue: 6)”, the log2 fold change is -1.17.

As to “UniProt P00888 (peptide sequence: LLVVCGPCSIHDPETALEYARR, peptide start residue: 55)”, the log2 fold change came out at 0.547.

In the case of “UniProt P39342 (peptide sequence: MGPVTEDER, peptide start residue: 387)”, the log2 fold change was -1.06.

In the case of “UniProt P77610 (peptide sequence: WLNAHEEGYHK, peptide start residue: 18)”, the log2 fold change is -0.358.

Regarding “UniProt P52073 (peptide sequence: LEGGEGSVK, peptide start residue: 217)”, the log2 fold change is -0.566.

Turning to “UniProt P45577 (peptide sequence: VAGEMNLSKTQLR, peptide start residue: 46)”, the log2 fold change is 0.623.

With “UniProt P36928 (peptide sequence: EAVSEWLYR, peptide start residue: 44)”, the log2 fold change is 0.728.

As to “UniProt P00954 (peptide sequence: QHLELSR, peptide start residue: 152)”, the log2 fold change was -0.982.

“UniProt P06987 (peptide sequence: VGDLSTEMIEHFFR, peptide start residue: 290)”: the log2 fold change was -1.32.

Values taken from the supplement of paper PMC12819154, “High-throughput peptide-centric local stability assay extends protein–ligand identification to membrane proteins, tissues and bacteria” (Nature Structural & Molecular Biology, 2025).
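Also: lysate desalted by size exclusion to strip endogenous ATP, peptide intensities built from DIA-NN precursor signals, and peptides missing any value discarded before comparison.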
